Measured values as given in ChEMBL document CHEMBL3433997, “St. Jude Leishmania screening dataset” (2016).

Assays:
Format in all cases: functional
[1] = biological target: Solute carrier family 2, facilitated glucose transporter member 1 (Homo sapiens) (UniProt P11166); test: ST_JUDE_LEISH: Cytotoxicity at 2uM final concentration against transgenic Leishmania Mexicana promastigotes LmGLUT1 that are glucose transport deficient and complemented with the human glucose transporter GLUT1. Activity is measured by DNA content using SYBR green in vitro
[2] = biological target: Hexose transporter 1 (Plasmodium falciparum) (UniProt O97467); test: ST_JUDE_LEISH: Cytotoxicity at 2uM final concentration against transgenic Leishmania Mexicana promastigotes LmPfHT that are glucose transport deficient and complemented with the Plasmodium falciparum hexose transporter. Activity is measured by DNA content using SYBR green in vitro
[3] = biological target: Glucose transporter (Leishmania mexicana) (UniProt O61059); test: ST_JUDE_LEISH: Cytotoxicity at 2uM final concentration against transgenic Leishmania Mexicana promastigotes LmGT2 that are glucose transport deficient and complemented with the L. Mexicana glucose transporter 2. Activity is measured by DNA content using SYBR green in vitro

Sequence of Solute carrier family 2, facilitated glucose transporter member 1 (Homo sapiens) (P11166 whole entry): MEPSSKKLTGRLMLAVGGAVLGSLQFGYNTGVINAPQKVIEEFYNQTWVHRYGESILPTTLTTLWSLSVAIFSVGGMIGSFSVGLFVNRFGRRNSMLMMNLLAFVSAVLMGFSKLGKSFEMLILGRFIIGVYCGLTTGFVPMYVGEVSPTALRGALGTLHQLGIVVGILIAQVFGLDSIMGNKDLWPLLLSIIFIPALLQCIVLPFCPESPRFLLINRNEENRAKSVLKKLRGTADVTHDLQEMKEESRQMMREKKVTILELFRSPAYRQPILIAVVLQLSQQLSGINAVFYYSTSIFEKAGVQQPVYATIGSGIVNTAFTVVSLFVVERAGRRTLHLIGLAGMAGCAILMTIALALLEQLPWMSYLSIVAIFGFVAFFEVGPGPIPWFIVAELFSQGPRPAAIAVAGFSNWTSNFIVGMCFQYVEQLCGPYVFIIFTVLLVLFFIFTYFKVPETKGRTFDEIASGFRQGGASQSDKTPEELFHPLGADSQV

| SMILES | inhibition [1] [%] | inhibition [2] [%] | inhibition [3] [%] |
| --- | --- | --- | --- |
| FC(F)(F)c1ccc(NC(=S)N2CCC(CCN3CCC(c4c[nH]c5ccccc45)CC3)CC2)cc1 | 5.27 | 3.8 | 5.31 |
| CS(=O)(=O)Nc1cccc(-c2cnc3[nH]cc(-c4ccc(C(=O)O)cc4)c3c2)c1 | 0.37 | 0.36 | 3.74 |
| COc1ccc2ncc(OC)c(CCN3CC[C@@H](NCc4ccc5c(n4)NC(=O)CS5)[C@H](O)C3)c2n1 | 1.21 | 1.17 | -0.86 |
| C=CCc1ccccc1OCC(O)CN(C1CCCCC1)C1CCCCC1 (centres undefined) | -1.79 | -2.31 | 5.77 |
| c1ccc(-c2cc(NCCNc3cc(-c4ccccc4)nc4ccccc34)c3ccccc3n2)cc1 | -1.99 | 6.2 | 15.2 |
| O=C(Cc1cccc(OCCCN(Cc2cccc(C(F)(F)F)c2Cl)CC(c2ccccc2)c2ccccc2)c1)NCc1ccco1 | -1.28 | 2.42 | -2.47 |
| O=C(Nc1cccc(-c2cccc(-c3nc4cc(F)ccc4[nH]3)c2)c1)c1ccoc1 | 2.86 | 1.64 | 4.95 |
| CCN(CC)C(=O)c1cnc(-c2ccccc2)nc1Oc1cccc(Cl)c1 | -0.46 | 2.57 | 3 |
| Nc1nc2c(cnn2CCCCCCCP(=O)(O)O)c(=O)[nH]1 | -0.8 | 0.25 | -0.36 |
| CN1CCN(CC2(Nc3nccc(NCc4ccc(Cl)cc4Cl)n3)CCCCC2)CC1 | 6.66 | 7.74 | 6.18 |
| Cc1noc(C)c1-c1cccc(CNCc2cccc(-c3ccc(-c4nc5cccc(C)c5[nH]4)s3)c2)c1 | 2.85 | 2.47 | 2.66 |
| CCc1ccc(CN2CCCCC(NC(=O)c3cc(-c4ccccc4F)cs3)C2)cc1 (centres undefined) | -2.71 | -0.89 | 1.12 |
| Cc1ccccc1C1CCN(C2CCC(NC(=O)c3ccc(-c4cccs4)s3)CC2)CC1 (centres undefined) | 2.14 | 1.24 | 1.93 |
| CN(C)CCNCc1ccc(-c2ccc3c(Nc4ccc(F)cc4Cl)ccnc3c2)o1 | 4.19 | 6.24 | -0.47 |
| Oc1ccc(C=NNC(S)=Nc2cccc3ccccc23)c(O)c1 | 4.86 | 4.96 | 2.47 |
| O=C(CCc1nc2c(cnn2-c2ccccc2)c(=O)[nH]1)NC1CCSc2ccccc21 (centres undefined) | 0.18 | 1.79 | -2.08 |
| Cn1nc(-c2ccc(NC(=O)Nc3ccc4ccccc4c3)c(F)c2)c2cnc(NCCN3CCOCC3)nc21 | 5.52 | 4.79 | 1.17 |

| SMILES | inhibition [1] [%] | inhibition [2] [%] | inhibition [3] [%] |
| --- | --- | --- | --- |
| OCC1CCN(Cc2ccc(-c3ccc(-c4nc5cc(F)ccc5[nH]4)cc3)cc2)CC1 | 6.63 | 4.55 | 4.78 |
| Cn1cc(CN2CCC(OC(c3ccccc3)c3ccc(Cl)cc3)CC2)cn1 (centres undefined) | 4.78 | 1.66 | -0.63 |
| CN(C)CCCN(C)c1cccc2c1nc(-c1cccnc1)n2CCNCc1ccccc1 | 6.47 | 7.52 | 1.45 |
| COc1ccc2nccc([C@@H](O)CN3CCC(NCc4cc5cc(C)ccc5s4)CC3)c2c1 | 31.5 | 46 | 21.9 |
| CC(C)N1CCC(Oc2ccc(CN3CCN(C(c4ccccc4)c4ccc(Cl)cc4)CC3)cc2)CC1 (centres undefined) | 6.88 | 3.12 | 2.61 |
| CCOc1cccc2nc(NCCCNCc3ccc(Cl)c(Cl)c3)cc(NCCCNCc3ccc(Cl)c(Cl)c3)c12 | -3.5 | -0.94 | -0.45 |
| COc1cc(OC)c2c(c1Cl)O[C@]1(C2=O)C(=O)C(Cc2ccccc2)(Cc2ccccc2)C(=O)C[C@H]1C | 2.41 | 3.13 | 2.6 |
| COc1cccc2c(N/N=C/c3ccccc3[N+](=O)[O-])ccnc12 | 4.82 | 5.71 | 3.87 |
| Cc1cccc2nc(-c3ccc(-c4ccc(C(=O)NCCc5cn(C)cn5)cc4)s3)[nH]c12 | 4.34 | 5.34 | 2.6 |
| CCCNCc1ccc(-c2ccc(CN(CCOC)C(=O)CC3CCCC3=O)cc2)nc1 (centres undefined) | 0.55 | 0.07 | -9.43 |
| N=C(N)c1ccc(Nc2nc(Nc3ccc(-c4ccccc4)cc3)ncc2[N+](=O)[O-])cc1 | 3.15 | 3.65 | 3.44 |
| Clc1ccccc1OCc1ccccn1 | 3.19 | 2.07 | 2.66 |
| CCN(CC)CCN(Cc1ccc(-c2ccc(C(F)(F)F)cc2)nc1)C(=O)Cn1cc(Cc2cnn(C)c2)c(=O)n2nc(-c3ccccc3)cc12 | 2.39 | 3.48 | 0.44 |
| N=C(N)NN=Cc1ccc2c(ccc3ccccc32)c1 | 7.03 | 8.19 | 3.76 |
| Cc1cc(-c2nc3cncc(-c4cccc(CN5CCCC5Cc5cccnc5)c4)c3n2C)nn1C (centres undefined) | -1.04 | -2.01 | -0.34 |
| CCOc1ccc(-c2nc(NC(=O)CS(=O)(=O)c3ccccc3)sc2C)cc1 | 2.75 | 2.62 | 1.8 |
